# Screening results as filed in PubChem BioAssay.
# Hits are enriched below; roughly 2.4% of the tested compounds scored in any of these assays.
# FEN1 inhibitor – qHTS Assay for the Inhibitors of Human Flap endonuclease 1 (FEN1). Potency, µM (series often up to 114 µM), without a hit: at the highest dose activity change, negative = inhibition, usual class: inhibitors. P39748. Recombinant FEN1 flap cleavage, fluorescence, 15 min. 390,000 tested, 0.35% active; further: on the % scale 0 is the no-effect control and ±100 the full control effect; nearly all actives have a fitted effect of over 65% in size
#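 Steps: FEN1 (10 nM) dispensed; compound added by pin tool; 15 min at room temperature; substrate added to 50 nM final; reads at 0 min and 15 min; data normalized and fitted (four-parameter Hill).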
# WRN helicase inh – qHTS for Inhibitors of WRN Helicase; 360,000 tested, 0.46% active; WRN helicase unwinding, fluorescent forked duplex, kinetic; Potency, µM (highest dose often 114 µM), inactives show at the highest dose activity change, negative = inhibition, hits mostly inhibitors; AID 651768, 2012; further: on the % scale 0 is the no-effect control and ±100 the full control effect; nearly all actives have a fitted effect of over 55% in size
# Target sequence (Q14191 whole entry, looked up): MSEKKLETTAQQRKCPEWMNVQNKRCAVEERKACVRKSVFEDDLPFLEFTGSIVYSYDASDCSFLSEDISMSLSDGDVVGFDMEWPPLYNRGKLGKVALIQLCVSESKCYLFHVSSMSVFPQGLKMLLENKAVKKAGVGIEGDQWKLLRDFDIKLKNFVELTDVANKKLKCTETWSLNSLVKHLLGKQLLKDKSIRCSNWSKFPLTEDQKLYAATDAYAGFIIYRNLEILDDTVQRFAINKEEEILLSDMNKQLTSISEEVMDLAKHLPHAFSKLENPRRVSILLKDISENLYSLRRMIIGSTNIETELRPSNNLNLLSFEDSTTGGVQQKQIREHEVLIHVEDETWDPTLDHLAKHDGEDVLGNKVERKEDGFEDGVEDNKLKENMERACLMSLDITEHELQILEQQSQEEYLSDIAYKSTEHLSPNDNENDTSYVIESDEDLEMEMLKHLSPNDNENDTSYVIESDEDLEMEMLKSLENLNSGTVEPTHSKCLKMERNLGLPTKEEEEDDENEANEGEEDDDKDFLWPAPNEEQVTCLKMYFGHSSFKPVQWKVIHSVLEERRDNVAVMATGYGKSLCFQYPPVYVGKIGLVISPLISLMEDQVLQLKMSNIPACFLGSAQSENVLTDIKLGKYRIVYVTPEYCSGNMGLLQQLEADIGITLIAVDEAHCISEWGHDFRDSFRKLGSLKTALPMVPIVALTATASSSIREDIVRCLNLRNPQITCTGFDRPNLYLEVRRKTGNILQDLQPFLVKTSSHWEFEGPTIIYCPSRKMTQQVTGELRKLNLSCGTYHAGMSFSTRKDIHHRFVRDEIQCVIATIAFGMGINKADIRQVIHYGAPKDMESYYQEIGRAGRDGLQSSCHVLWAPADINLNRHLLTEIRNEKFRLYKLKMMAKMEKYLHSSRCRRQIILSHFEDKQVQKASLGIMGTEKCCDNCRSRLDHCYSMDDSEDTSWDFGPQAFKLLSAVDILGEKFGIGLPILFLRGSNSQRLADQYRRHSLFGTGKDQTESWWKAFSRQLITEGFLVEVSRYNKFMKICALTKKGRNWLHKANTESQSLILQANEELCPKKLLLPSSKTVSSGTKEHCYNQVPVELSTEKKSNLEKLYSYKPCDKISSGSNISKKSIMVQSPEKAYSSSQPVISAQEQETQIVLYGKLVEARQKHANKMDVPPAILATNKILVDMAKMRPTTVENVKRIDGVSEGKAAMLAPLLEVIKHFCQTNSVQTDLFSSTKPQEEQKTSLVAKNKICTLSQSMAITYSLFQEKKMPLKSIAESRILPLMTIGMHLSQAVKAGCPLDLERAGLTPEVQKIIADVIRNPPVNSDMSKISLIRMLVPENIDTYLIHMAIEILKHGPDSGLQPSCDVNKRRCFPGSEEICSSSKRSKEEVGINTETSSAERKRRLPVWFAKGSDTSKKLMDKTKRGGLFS
#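 WRN at 20 nM final was preincubated with compound for 15 min at room temperature; reaction started with 100 nM forked duplex oligonucleotide carrying fluorophore and quencher plus 2 mM ATP (final). Unwinding followed kinetically by red fluorescence (ex 525/em 598 nm).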
# POLB inh – qHTS Assay for Inhibitors of DNA Polymerase Beta; P06746; 340,000 tested, 1.3% active; Pol beta primer extension/strand displacement, fluorescence kinetic; Potency, µM (top dose mostly 114 µM), inactives show at the highest dose activity change, negative = inhibition, most hits filed as inhibitors; further: on the % scale 0 is the no-effect control and ±100 the full control effect
#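 Pol beta (10 nM) was preincubated with compound for 15 min at room temperature. The reaction was then started with 50 nM substrate and read immediately and after a further 10 min at room temperature.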
# Pol eta inh – qHTS for Inhibitors of Polymerase Eta | Potency, µM (series often up to 114 µM), for inactives: at the highest dose activity change, negative = inhibition, actives largely listed as inhibitors | DNA polymerase eta (Homo sapiens), Q9Y253 | recombinant Pol eta, fluorescent DNA replication assay | 390,000 tested, 1.2% active | AID 588591, 2011; further: on the % scale 0 is the no-effect control and ±100 the full control effect
#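 Pol eta (10 nM) was preincubated with compounds for 15 min at room temperature, after which fluorescent replication substrate (50 nM final) was added to start the reaction. Fluorescence was read kinetically at 0 and 10 min.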
# POLK inh – qHTS for Inhibitors of Polymerase Kappa. purified Pol kappa, fluorescent DNA synthesis assay, 10 min. AID 588579, 2011. Potency, µM (top dose mostly 107 µM), for inactives: top-dose activity, negative = inhibition, most hits filed as inhibitors. 400,000 tested, 0.53% active. DNA polymerase kappa (Homo sapiens), Q9UBT6; further: on the % scale 0 is the no-effect control and ±100 the full control effect
#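 First, compounds were pin-transferred onto 10 nM Pol kappa. After 15 min at room temperature, substrate was added to 50 nM final. Fluorescence was then measured kinetically at 0 and 10 min.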
# Pol iota inh – qHTS for Inhibitors of Polymerase Iota; Pol iota fluorescent replication assay, 10 min; Potency, µM (highest dose often 115 µM), for inactives: at the highest dose activity, negative = inhibition, actives largely listed as inhibitors; DNA polymerase iota (Homo sapiens), Q9UNA4; 390,000 tested, 1% active
#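 Pol iota at 10 nM preincubated 15 min with compounds at room temperature; reaction started with fluorescent substrate, 50 nM final. Fluorescence read kinetically at 0 and 10 min; buffer-only wells as negative control.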
# Active calls of the source: *; u = inconclusive; x = not tested or not shown; ! = a repeat was not active; [ ] = remark or other dose. The call rests on the fitted dose curve; in most records, active means well fitted curve in the direction sought with a large enough effect; inconclusive means small, poorly fitted or top-dose-only effect, or another doubt; inactive means no such curve, though single readings can be large; an effect the other way counts as inactive or inconclusive. Potency means the concentration at half of the fitted maximal effect.
SMILES,FEN1 inhibitor,WRN helicase inh,POLB inh,Pol eta inh,POLK inh,Pol iota inh
C[C@@H]1C[C@H]2[C@@H]3CCC4=CC(=O)C=C[C@]4(C)[C@@]3(F)C(O)C[C@]2(C)[C@@]1(O)C(=O)CO (some centres not stated),0%,x,x,x,-6%,28%
Cc1ccc(NC(=O)c2ccc(-c3nn(C)c(=O)c4ccccc34)cc2)cc1,-8%,-3%,3%,-5%,4%,14%
CC(C)C[C@H](NC(=O)[C@H](CCCCN)NC(=O)CNC(=O)[C@H](CC(C)C)NC(=O)[C@@H](NC(=O)[C@@H]1CSSC[C@H](N)C(=O)N[C@@H](CO)C(=O)N[C@@H](CC(N)=O)C(=O)N[C@@H](CC(C)C)C(=O)N[C@@H](CO)C(=O)N[C@@H]([C@@H](C)O)C(=O)N1)C(C)C)C(=O)N[C@@H](CO)C(=O)N[C@@H](CCC(N)=O)C(=O)N[C@@H](CCC(=O)O)C(=O)N[C@@H](CC(C)C)C(=O)N[C@@H](Cc1cnc[nH]1)C(=O)N[C@@H](CCCCN)C(=O)N[C@@H](CC(C)C)C(=O)N[C@@H](CCC(N)=O)C(=O)N[C@H](C(=O)N[C@@H](Cc1ccc(O)cc1)C(=O)N1CCC[C@H]1C(=O)N[C@@H](CCCNC(=N)N)C(=O)N[C@H](C(=O)N[C@@H](CC(N)=O)C(=O)N[C@H](C(=O)NCC(=O)N[C@@H](CO)C(=O)NCC(=O)N[C@H](C(=O)N1CCC[C@H]1C(N)=O)[C@@H](C)O)[C@@H](C)O)[C@@H](C)O)[C@@H](C)O,x,x,x,x,5%[60.1 µM],x
COc1cccc(NC(=O)CN(c2ccc([N+](=O)[O-])cc2)S(=O)(=O)c2ccccc2)c1,-5%,-13%[57.1 µM],-13%,-16%,0%,10%
CCN(CC)C(=O)C1CCCN(C(=O)Nc2ccc3nsnc3c2)C1 (configuration not stated),9%,-20%,8%,u,-6%,0.89µM*
CC(=O)N/N=C/c1ccc([N+](=O)[O-])o1,x,x,x,x,-8%[19.4 µM],x
CC(C)c1ccc(NS(=O)(=O)c2cc(Br)cc3c2N(C(=O)C2CC2)CC3)cc1,9%,x,18%,-21%,-7%,8%
O=c1c(-c2cccs2)nc2cnc(N3CCNCC3)nc2n1Cc1cccs1,x,x,x,x,32µM*,x
CCOC(=O)NC(=O)CSc1nc2ccccc2[nH]1,-3%,10%,50µM*,-9%,5%,27%
O=C1C2C3C=CC(C3)C2C(=O)N1CNc1ccc(O)cc1 (configuration not stated),x,x,40µM*,x,x,x
CCOc1cccc2oc(-c3ccccc3Cl)cc(=O)c12,x,x,x,x,-17%,x
Cc1ccc(S(=O)(=O)/N=C2/C=C(Sc3ncn[nH]3)C(=O)c3ccccc32)cc1,50µM*,32µM*,u,3.5µM*,-35%,1.1µM*
Cc1cc(N2CCN(c3cccc(C)c3C)CC2)n2cnnc2n1,10%,x,0.16µM*,-17%,-28%,u
Cc1cccc2cc(/C=N/Nc3ccc(C(=O)O)cc3)c(Cl)nc12,u,-12%,u,u,-9%,5%
CSc1cccc(NC(=O)/C=C/c2ccco2)c1,-18%,-11%[11.6 µM],32µM*,79µM*,u,u
CCOc1ccc(NC(=O)Cc2coc3ccc(C)cc23)cc1,-2%,x,28%,x,-2%,20%
COc1cc(N(C)C)c(OC)cc1/C=C1\C=Cc2ccccc21,-21%,x,x,x,-25%,4%
COC(=O)c1cc(C(=O)OC)n(Cc2ccc(C)cc2)c1C,u,-7%[11.6 µM],-28%,35µM*,u,u
Cc1ccc(C)c(C(=O)Cn2ncc(Cl)c(Cl)c2=O)c1,2%,-8%,4%,-11%,-17%,-6%
CCN(CC)c1cc(C)c(/C=C/c2ccnc3ccccc23)cc1C,u,x,x,x,-9%,6%
N#Cc1nc(/C=C/c2ccc(F)cc2)oc1N1CCCCCC1,-12%,x,1%,-17%,-8%,-16%
CC1CCN(C2=C(NS(=O)(=O)c3ccc(Br)cc3)C(=O)c3ccccc3C2=O)CC1,u,-11%,35%,-12%,-17%,7.1µM*
NC(=O)c1ccc2c(=O)n3c(-c4cc(Cl)c(N)c(Cl)c4)csc3nc2c1,u,-35%,u,u,-2%,50µM*
COc1cc(/C=C2\SC(=Nc3ccccc3)NC2=O)cc(Cl)c1O,u,u,56µM*,u,-14%,-11%
COc1ccc2c(Sc3ccc(Cl)cc3)c(C(=O)NCCCN3CCCCC3)[nH]c2c1,-5%,x,-11%,-3%,-9%,50%
SMILES,FEN1 inhibitor,WRN helicase inh,POLB inh,Pol eta inh,POLK inh,Pol iota inh
O=C(O)/C(=C\c1ccccc1OC(F)F)c1ccc(-c2ccccc2)cc1,2%,-25%,56µM*,-29%,-30%,61%
CC(=O)OC1(C(F)(F)F)Oc2ccccc2NC1=O (configuration not stated),u,-2%,79µM*,-4%,-9%,-8%
COc1ccc(N2CCN(C(=O)C3Cc4ccccc4CN3C(=O)c3ccco3)CC2)cc1 (configuration not stated),-2%,-14%,x,-3%,-17%,-1%
Cc1cccn2c(=O)c3cc(C#N)c(=NC(=O)c4ccccc4)n(Cc4ccco4)c3nc12,50µM*!,50µM*!,x,25µM*,u,u
O=C1CN=C(Nc2ccccc2)N1Cc1cccs1,13%,7%,19%,-16%,-2%,u
COc1ccc(C2C(C(C)=O)=C(C)N=c3s/c(=C/c4ccc5c(c4)OCO5)c(=O)n32)cc1 (configuration not stated),x,x,11µM*,x,x,x
Cc1ccccc1NC(=S)NC(=O)/C=C/c1ccco1,79µM*,79µM*,32µM*,18µM*,u,u
C=CC1=C(C)C2=Cc3c(C=C)c(C)c4[n]3[Sn+2][n]3c(c(C)c(CCC(=O)O)c3=CC3=NC(=C4)C(C)=C3CCC(=O)O)=CC1=N2,x,x,x,x,13µM*,x
COc1cc(/C=C2\SC(=O)N(c3ccc(Cl)cc3)C2=O)cc([N+](=O)[O-])c1O,u,u,56µM*,-15%,u,6.3µM*
O=C(CSc1ccc(-c2nc3ccccc3[nH]2)cn1)N1CCN(C(=O)c2ccco2)CC1,u,u,u,u,50µM*,16µM*
CN(C)c1ccc(/C=C/c2ccnc3ccccc23)cc1N,-11%,x,x,x,-16%,79µM*
CCc1ccc(NC(=O)CSc2nc3n[nH]c(C)c3c(=N)n2-c2ccccc2C)cc1,-4%,x,6%,16%,-16%[60.1 µM],89µM*
CCOc1ccccc1C(=O)Oc1c(S(=O)(=O)c2ccc(C)cc2)c(C)nn1-c1ccccc1,-13%,x,9%,-21%,-5%,2%
CN1/C(=C\C=O)C(C)(C)c2ccccc21,-3%,0%,5%,-4%,-2%,61%
Cc1nc2ccc(NC(=O)c3cc([N+](=O)[O-])cc([N+](=O)[O-])c3Cl)cc2s1,0%,10µM*,-1%,u,-9%,u
Nc1ccc(NC(=O)c2ccc(C(=O)Nc3ccc(N)cc3)cc2)cc1,-6%,-19%,u,-21%,7%,4%
Clc1ccccc1Nc1nc(-c2ccncc2)nc2ccccc12,-30%,4%[11.6 µM],-16%,-14%,-6%[60.1 µM],50µM*
Cn1c(CCNC(=O)C2CCCCC2)nc2cc(NC(=O)c3cccs3)ccc21,-3%,-12%,40µM*,3%,1%,89%
O=C1C=C(N2CCOCC2)c2cccc3cccc1c23,x,-21%,x,-11%,x,x
COc1ccc(NC(=O)Cn2nnc(C(=O)NCCc3ccccc3)c2N)cc1,14%,-18%,25µM*,-26%,-34%,35µM*
